Compound activity (PubChem)
KDM5B inh – blocks human KDM5B histone demethylase activity; Q9UGL1; KDM5B demethylase, FDH-coupled NADH fluorescence (FDH is formaldehyde dehydrogenase); hit rate 2.6% among 220,000; Potency, µM (top dose mostly 57.7 µM), most hits filed as inhibitors; active = well fitted inhibition curve with a large enough effect; also: 0% is about no effect; nearly all actives have a fitted effect of over 70% in size
Target sequence (Q9UGL1 whole entry, looked up): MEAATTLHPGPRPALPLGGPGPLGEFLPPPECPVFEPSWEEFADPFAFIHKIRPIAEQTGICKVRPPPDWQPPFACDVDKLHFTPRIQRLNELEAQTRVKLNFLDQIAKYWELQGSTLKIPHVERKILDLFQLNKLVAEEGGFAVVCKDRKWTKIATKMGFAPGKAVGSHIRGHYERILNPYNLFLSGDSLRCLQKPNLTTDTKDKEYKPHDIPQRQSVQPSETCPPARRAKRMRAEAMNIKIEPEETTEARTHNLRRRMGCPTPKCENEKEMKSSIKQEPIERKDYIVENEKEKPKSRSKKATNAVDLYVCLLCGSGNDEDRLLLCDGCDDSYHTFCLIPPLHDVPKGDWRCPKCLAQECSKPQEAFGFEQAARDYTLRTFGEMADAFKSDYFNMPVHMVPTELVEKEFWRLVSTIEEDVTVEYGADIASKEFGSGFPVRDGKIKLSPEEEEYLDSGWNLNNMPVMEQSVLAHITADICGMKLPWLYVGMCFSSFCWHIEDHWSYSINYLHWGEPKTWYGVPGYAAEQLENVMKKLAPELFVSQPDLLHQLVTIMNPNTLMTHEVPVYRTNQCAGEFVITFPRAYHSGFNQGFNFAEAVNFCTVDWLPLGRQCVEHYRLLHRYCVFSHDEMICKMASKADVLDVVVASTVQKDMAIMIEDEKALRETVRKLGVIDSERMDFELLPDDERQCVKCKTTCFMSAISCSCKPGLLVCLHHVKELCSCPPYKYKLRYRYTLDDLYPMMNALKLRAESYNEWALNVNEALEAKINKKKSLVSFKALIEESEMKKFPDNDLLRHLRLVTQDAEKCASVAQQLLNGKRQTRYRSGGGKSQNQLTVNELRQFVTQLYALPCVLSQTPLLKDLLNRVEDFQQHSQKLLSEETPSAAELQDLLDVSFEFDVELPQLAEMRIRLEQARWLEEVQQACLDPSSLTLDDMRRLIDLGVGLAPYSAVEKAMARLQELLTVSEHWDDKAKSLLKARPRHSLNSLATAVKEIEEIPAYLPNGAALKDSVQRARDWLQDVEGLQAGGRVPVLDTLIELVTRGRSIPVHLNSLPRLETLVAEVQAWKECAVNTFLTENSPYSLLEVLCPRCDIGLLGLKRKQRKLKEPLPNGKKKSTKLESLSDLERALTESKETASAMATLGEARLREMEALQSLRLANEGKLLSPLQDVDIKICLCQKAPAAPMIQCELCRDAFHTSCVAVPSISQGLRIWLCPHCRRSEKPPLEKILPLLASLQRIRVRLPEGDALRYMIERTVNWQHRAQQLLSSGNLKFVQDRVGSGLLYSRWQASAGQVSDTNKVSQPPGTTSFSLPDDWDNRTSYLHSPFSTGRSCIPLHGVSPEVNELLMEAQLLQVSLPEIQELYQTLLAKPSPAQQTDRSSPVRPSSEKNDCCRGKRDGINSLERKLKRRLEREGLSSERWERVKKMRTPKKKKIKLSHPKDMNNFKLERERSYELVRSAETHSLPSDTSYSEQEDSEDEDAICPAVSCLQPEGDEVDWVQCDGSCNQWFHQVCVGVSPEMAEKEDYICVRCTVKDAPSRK
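Compound dilutions met 200 nM (final) KDM5BΔAP for 10 min at room temperature before substrate addition. The substrate mix held 12.5 µM H3K4me3 with cofactors 25 µM α-ketoglutarate and 50 µM Fe²⁺. NADH signal gain over 30 min defined activity.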
Active calls of the source: *; ! = a repeat was not active. The entries come from a sample that favours hits as a whole. Potency is read from the fitted curve at half-maximal effect.

`CCOc1cccc(-c2noc(-c3nnn4c3COC(c3ccc(OC)cc3)C4)n2)c1` (stereo not given) gave KDM5B inh 18µM*.
For CC1CCN(C(=O)c2cn3ccnc(-c4ccc(F)cc4)c3n2)CC1 the results were KDM5B inh inactive.
For COc1cccc(CC(=O)N[C@@H]2CN(Cc3ccccn3)C[C@H]2CN(C)C)c1 the results were KDM5B inh inactive.
COc1ccc(CCC(=O)N[C@@H]2CN(S(C)(=O)=O)C[C@H]2CN(C)C)cc1 was read as KDM5B inh inactive.
Screening COc1ccc(NC(=O)COc2ccc3c(C)cc(=O)oc3c2C)cc1 returned KDM5B inh inactive.
Screening O=C(NCCc1nc(-c2cccnc2)n[nH]1)C1CCC(=O)N(C2CCCC2)C1 (stereo not given) returned KDM5B inh inactive.
`O=C1COc2ccc(-c3ccncc3)nc2CN1CCOc1ccccc1` gave KDM5B inh inactive.
Screening COc1ccc(CNC(=O)N[C@@H]2CN(c3ncccn3)C[C@H]2CN(C)C)cc1 returned KDM5B inh 28µM*.
Cc1cc(NC(=O)CSc2nc3c(c(=O)n(C)c(=O)n3C)n2Cc2ccccc2C)ccc1F was read as KDM5B inh inactive.
Cc1cc(-c2nc3ccncc3[nH]2)c(C)o1 was read as KDM5B inh 32µM*!.
`O=c1ncn(Cc2ccccc2)c2ccc(-c3ccc(F)cc3F)nc12` gave KDM5B inh 28µM*.
Screening CCc1nc(C)c(C(=O)O)s1 returned KDM5B inh inactive.
Cc1ccc(S(=O)(=O)c2nnn3c2nc(N2CCCCC2)c2ccccc23)cc1C was read as KDM5B inh inactive.
CC1(NC(=O)Cc2ccc3ccccc3c2)CCCC1 was read as KDM5B inh inactive.
Screening Cc1nc2c(c(-c3ccc(Cl)cc3)n1)CCN(C(=O)Cc1cccc(Cl)c1)CC2 returned KDM5B inh inactive.
Screening CCOC(=O)CCCOc1cccn2c(=O)c(-c3cc(C)n(-c4ccccc4C)n3)c(C)nc12 returned KDM5B inh 32µM*.
`CN(C)c1ccc(NC(=S)N[C@H]2CO[C@H]3[C@@H]2OC[C@H]3OC(=O)Nc2cccc3ccccc23)cc1` gave KDM5B inh inactive.
Cn1c(=O)c2c(ncn2CCC(=O)Nc2ccccc2Cl)n(C)c1=O was read as KDM5B inh inactive.
For O=C(c1nc(-c2ccccc2)c2ccccn12)N1CCN(c2ncccn2)CC1 the results were KDM5B inh inactive.
For CCc1ccc2oc(C(=O)N(Cc3ccc(Cl)cc3)C3CCS(=O)(=O)C3)cc(=O)c2c1 (stereo not given) the results were KDM5B inh inactive.
Screening COc1ccc2nc3n(c2c1)[C@@H](CNCc1ccc(C#N)cc1)COC3 returned KDM5B inh 28µM*.
For Cc1ccccc1NC(=O)c1cnc2c(c1)N(C(=O)Cc1ccc(C(C)C)cc1)CCC2 the results were KDM5B inh inactive.
Screening Cc1nn2c(c1-c1ccccc1[S+](C)(=O)[O-])N(CCCc1ccccc1)CCC2 returned KDM5B inh 25µM*.
COc1cc(C(=O)O)c(Br)cc1OC(C)C was read as KDM5B inh inactive.
For Cn1c(SCc2ccc(Br)cc2F)nnc1-c1cnccn1 the results were KDM5B inh inactive.
For COCCNc1cc(-c2noc([C@@H]3CCCN3CC(C)C)n2)ccn1 the results were KDM5B inh 32µM*.
`COc1cc(=O)n(-c2ccccc2C)nc1C(=O)NCc1ccc2c(c1)OCO2` gave KDM5B inh inactive.
For CC(C)CSc1nc2c(c(=O)n(C)c(=O)n2C)n1CCCc1ccccc1 the results were KDM5B inh inactive.
O=C(NC1CCCCCCC1)c1n[nH]c(=O)c2ccccc12 was read as KDM5B inh inactive.
Screening CCn1c(CO)nnc1C1CC(NC(=O)c2nc(-c3ccccc3)[nH]c2C)C1 (stereo not given) returned KDM5B inh inactive.
For O=C(c1cc(-c2ccc(Br)cc2)on1)N1CCOCC1 the results were KDM5B inh inactive.
For O=C(c1cc(-c2ccc(F)cc2)nc2ccccc12)N1CCC(c2nc(C3CCOCC3)no2)C1 (stereo not given) the results were KDM5B inh 28µM*.
Screening Brc1ccc(-c2csc(NC3CCCCC3)n2)cc1 returned KDM5B inh inactive.
`COc1cccc(CC(=O)NCc2nnc3c(-c4nc(C)no4)cccn23)c1` gave KDM5B inh 18µM*.
Cc1ccc(NC(=O)Cn2c(-c3ccc(Cl)cc3)nc(C)c(CCO)c2=O)c(C)c1 was read as KDM5B inh inactive.
`CNC(=O)CCS(=O)(=O)Cc1coc(-c2cccc(F)c2)n1` gave KDM5B inh inactive.
For O=C(CCc1c[nH]c2ccccc12)NC1(c2ccccc2)CCC1 the results were KDM5B inh inactive.
For COc1ccc(C(=O)N2CCN(c3nnc4c(Cl)cccn34)CC2)cc1 the results were KDM5B inh inactive.
For COc1ccc(-c2cnc(C)o2)cc1S(=O)(=O)Nc1ccc(F)c(F)c1 the results were KDM5B inh inactive.
For CCn1c(SCc2cc3c(cc2Br)OCCO3)nc2cc(S(N)(=O)=O)ccc21 the results were KDM5B inh inactive.
O=C(NCc1coc(-c2cccs2)n1)c1ccc(Cl)cc1 was read as KDM5B inh inactive.
Screening CC(C)Cc1cc(C(=O)N2CCN(c3ccccc3)CC2)no1 returned KDM5B inh inactive.
Cc1ccc(C)c(NC(=O)C(C)NS(=O)(=O)c2ccc3c(c2)CCN3C(=O)N2CCCC2)c1 (stereo not given) was read as KDM5B inh inactive.
CN(Cc1ccc(Br)cc1)C(=O)Cn1nnn(-c2cccs2)c1=O was read as KDM5B inh inactive.
For CC1CCc2noc(NC(=O)COc3ccc(C(C)C)cc3)c2C1 (stereo not given) the results were KDM5B inh inactive.
O=C(c1ccc(Cl)cc1)N1CCn2c(nn(-c3ccc(Cl)cc3)c2=O)C1 was read as KDM5B inh inactive.
`Cc1ccc(-c2cc(C(=O)N3CCN(Cc4ccc(C#N)cc4)CC3)c3ccccc3n2)o1` gave KDM5B inh inactive.
`CC(CCc1ccccc1)NC(=O)C(=O)Nc1cccc(N2CCCS2(=O)=O)c1` (stereo not given) gave KDM5B inh inactive.
`Cn1cc(CC(=O)N2CCCc3ncc(C(=O)NCc4ccccc4)cc32)c2ccccc21` gave KDM5B inh inactive.
`COc1cccc(-c2ccc(NC(=O)C3CCCN(C(=O)CC(F)(F)F)C3)cc2)c1` (stereo not given) gave KDM5B inh inactive.
Screening CCOC(=O)c1ccc(NC(=O)N2Cc3[nH]cnc3C[C@H]2c2nc(-c3ccncc3)no2)cc1 returned KDM5B inh inactive.
Screening CC(C)(CC(=O)O)CC(=O)N1CCN2C(=O)c3cc(-c4ccc(Cl)cc4)ccc3NC(=O)[C@@H]2C1 returned KDM5B inh inactive.
CC(=O)N1Cc2ccccc2CC2(CCCCN2CC2CCCC2)C1 (stereo not given) was read as KDM5B inh 50µM*.
Screening Cc1ccc(C)c(OCC(O)Cn2cnc3ncccc3c2=O)c1 (stereo not given) returned KDM5B inh inactive.
For O=C(NCc1ccc(-c2ncon2)cc1)[C@H]1CCC[C@@H](O)C1 the results were KDM5B inh inactive.
Screening N#Cc1cccc(C(=O)N2CC(COc3ccccc3)C3(C2)CN(c2ccccc2)C3)c1 (stereo not given) returned KDM5B inh 35µM*.
CN1CCN(C(C(=O)O)c2c[nH]c3cc(NC(=O)CCC(=O)O)ccc23)CC1 (stereo not given) was read as KDM5B inh inactive.
For OC[C@@H]1CN(Cc2ccco2)C[C@H]1c1ccncc1 the results were KDM5B inh inactive.
`CCCc1noc(-c2cccn3c(CNC(=O)Cc4c[nH]c5ccccc45)nnc23)n1` gave KDM5B inh 20µM*.
Cn1c(=O)c2ccnn2c2ccc(C(=O)NCCN3CCC(N4CCCCC4)CC3)cc21 was read as KDM5B inh 28µM*.
